Measured values: PubChem BioAssay
The other results are listed elsewhere or left out. Calls of active or inactive are those of the source.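 How the source made its calls, unless noted: active means activation above the solvent-only control well mean plus 3 SD, set per plate batch (cut at about 110% in these data); inactive means the rest.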

Key:
[1] = test system: TLR4-MyD88 interaction (human), BLA complementation; assay: disruptors of TLR4 binding to MyD88 – cell-based, HeLa CL3-4, BLA complementation, FRET ratio, confirmation (AID 941;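 active means mean inhibition across three repeat runs above about 25% carried over from the earlier screen, limit read from the data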;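 further: plate controls were DMSO only for no effect and clavulanic acid blocking BLA at full dose for full effect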); settings: CCF4 FRET ratio, at 8.4 µM, active compounds read high
[2] = BLA reporter interference in HeLa cells – cell-based, full-length BLA, CCF4 FRET ratio, artefact control for TLR4-MyD88 binding inhibitor project, confirmation (AID 1237;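 active means mean inhibition over three repeats above about 26% taken from the earlier screen, limit read from the data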;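 further: HeLa cells stably expressing beta-lactamase reporter as counterscreen for TLR4-MyD88 inhibitors; 0% = DMSO and 100% = clavulanic acid full inhibition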); settings: at 8.4 µM, active compounds read high
[3] = biological target: Insulin-degrading enzyme (Homo sapiens) (UniProt P14735); assay: cellular IDE Abeta-cleavage inhibition – fluorescence polarization, HEK cells, FAbetaB substrate, confirmation (AID 435028;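 active means mean inhibition across triplicate wells above the cutoff set by the earlier primary insulin-degrading enzyme screen, cut at about 16% in these data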;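 further: 0% = DMSO wells and 100% = 60 µM reference IDE inhibitor Ii1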); settings: at 5.59 µM, active compounds read high
[4] = HEK cell viability loss – luminescence, cytotoxicity control for IDE inhibitor project (AID 449730; in the data active means inhibition above about 22%;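 further: 0% = vehicle wells and 100% = reference cytotoxic drug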); settings: HEK293 cytotoxicity, ATP luminescence; at 5.59 µM; active compounds read high
[5] = biological target: Receptor-interacting serine/threonine-protein kinase 2 (Homo sapiens) (UniProt O43353); assay: inhibitors of RIPK2 association with NOD2 – fluorescence, CHO cells, BLA complementation, triplicate, confirmation (AID 624370;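 active means mean inhibition across replicates above a set limit taken from the earlier primary screen, cut at about 21% in these data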;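 further: 0% = DMSO-only wells and the high end = clavulanate BLA-blocked wells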); settings: CCF4 FRET, at 4.98 µM, active compounds read high
Sequence of Receptor-interacting serine/threonine-protein kinase 2 (Homo sapiens) (O43353 whole entry, looked up): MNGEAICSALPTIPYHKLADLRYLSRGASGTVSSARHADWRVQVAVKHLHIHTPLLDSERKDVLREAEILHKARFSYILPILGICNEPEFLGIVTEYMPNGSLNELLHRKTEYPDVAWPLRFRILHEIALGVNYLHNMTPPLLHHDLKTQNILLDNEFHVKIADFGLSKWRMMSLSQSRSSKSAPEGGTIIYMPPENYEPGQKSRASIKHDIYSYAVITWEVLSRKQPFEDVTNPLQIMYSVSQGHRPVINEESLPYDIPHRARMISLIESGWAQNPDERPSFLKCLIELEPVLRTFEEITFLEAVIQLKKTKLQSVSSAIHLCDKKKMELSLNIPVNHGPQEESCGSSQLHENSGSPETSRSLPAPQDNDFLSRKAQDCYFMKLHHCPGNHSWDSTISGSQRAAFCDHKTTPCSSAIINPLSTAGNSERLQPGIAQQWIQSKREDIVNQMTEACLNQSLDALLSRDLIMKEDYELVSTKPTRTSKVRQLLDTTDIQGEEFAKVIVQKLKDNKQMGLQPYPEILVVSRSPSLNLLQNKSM

[6] = BLA reporter readout interference – cell-based, CHO-K1 CMV-bla, CCF4 FRET, fluorescence, artefact control for NOD2-RIPK2 interaction inhibitor project, confirmation (AID 624371;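 active means mean inhibition above the low-control mean inhibition plus three low-control SD, cut at about 11% in these data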;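 further: 0% = DMSO only wells and 100% = clavulanate high control wells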); settings: CCF4 FRET ratio, counterscreen, at 4.98 µM, active compounds read high
[7] = biological target: Sphingosine 1-phosphate receptor 4 (Homo sapiens) (UniProt O95977); assay: blockers of human S1P4 signalling – cell-based, confirmation (AID 1524; in the data active means inhibition above about 30%); settings: S1P4-expressing cell line, antagonist mode, reporter read-out; at 4.98 µM; active compounds read high
Sequence of Sphingosine 1-phosphate receptor 4 (Homo sapiens) (O95977 whole entry, looked up): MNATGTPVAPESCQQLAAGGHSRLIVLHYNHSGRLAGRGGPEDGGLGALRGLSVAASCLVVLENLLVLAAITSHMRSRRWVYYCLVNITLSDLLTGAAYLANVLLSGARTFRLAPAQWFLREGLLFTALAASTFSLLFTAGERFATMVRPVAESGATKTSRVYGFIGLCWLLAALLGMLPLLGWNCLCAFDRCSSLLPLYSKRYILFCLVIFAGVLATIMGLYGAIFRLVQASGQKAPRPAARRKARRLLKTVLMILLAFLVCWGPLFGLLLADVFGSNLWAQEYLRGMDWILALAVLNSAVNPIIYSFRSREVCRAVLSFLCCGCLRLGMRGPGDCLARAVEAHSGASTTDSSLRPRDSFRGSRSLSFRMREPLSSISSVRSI

[8] = biological target: Sphingosine 1-phosphate receptor 1 (Homo sapiens) (UniProt P21453); assay: blockade of human S1P1 receptor – cell-based, counter-screen for S1P4 antagonist project (AID 1564; in the data active means inhibition above about 40%;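 further: receptor stimulated with S1P near its EC80; 0% = agonist stimulated wells and 100% = vehicle only wells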); settings: cell-based S1P1 antagonist counterscreen, at 4.98 µM, active compounds read high
Sequence of Sphingosine 1-phosphate receptor 1 (Homo sapiens) (P21453 whole entry, looked up): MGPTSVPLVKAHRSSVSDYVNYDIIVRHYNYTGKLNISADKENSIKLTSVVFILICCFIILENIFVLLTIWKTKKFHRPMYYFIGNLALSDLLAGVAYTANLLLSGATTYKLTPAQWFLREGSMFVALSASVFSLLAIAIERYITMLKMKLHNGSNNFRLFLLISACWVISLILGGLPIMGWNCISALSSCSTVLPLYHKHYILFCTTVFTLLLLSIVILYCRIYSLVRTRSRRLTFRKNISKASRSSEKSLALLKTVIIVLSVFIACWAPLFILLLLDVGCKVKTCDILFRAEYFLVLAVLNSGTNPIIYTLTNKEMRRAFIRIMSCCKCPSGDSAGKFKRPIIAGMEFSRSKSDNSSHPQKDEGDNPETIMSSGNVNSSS

[9] = biological target: Protein-arginine deiminase type-4 (Homo sapiens) (UniProt Q9UM07); assay: protein arginine deiminase 4 blockade, retest – biochemical, fluorescence polarization, confirmation (AID 488796;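 active means mean inhibition across replicates above the hit cutoff set by the earlier primary screen, cut at about 15% in these data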;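 further: inhibitors block active-site labeling by the probe so polarization falls; 0% = PAD4 with probe and DMSO and 100% = probe without PAD4 enzyme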); settings: recombinant PAD4, RCA probe fluorescence polarization; at 6.36 µM; active compounds read high
Sequence of Protein-arginine deiminase type-4 (Homo sapiens) (Q9UM07 whole entry, looked up): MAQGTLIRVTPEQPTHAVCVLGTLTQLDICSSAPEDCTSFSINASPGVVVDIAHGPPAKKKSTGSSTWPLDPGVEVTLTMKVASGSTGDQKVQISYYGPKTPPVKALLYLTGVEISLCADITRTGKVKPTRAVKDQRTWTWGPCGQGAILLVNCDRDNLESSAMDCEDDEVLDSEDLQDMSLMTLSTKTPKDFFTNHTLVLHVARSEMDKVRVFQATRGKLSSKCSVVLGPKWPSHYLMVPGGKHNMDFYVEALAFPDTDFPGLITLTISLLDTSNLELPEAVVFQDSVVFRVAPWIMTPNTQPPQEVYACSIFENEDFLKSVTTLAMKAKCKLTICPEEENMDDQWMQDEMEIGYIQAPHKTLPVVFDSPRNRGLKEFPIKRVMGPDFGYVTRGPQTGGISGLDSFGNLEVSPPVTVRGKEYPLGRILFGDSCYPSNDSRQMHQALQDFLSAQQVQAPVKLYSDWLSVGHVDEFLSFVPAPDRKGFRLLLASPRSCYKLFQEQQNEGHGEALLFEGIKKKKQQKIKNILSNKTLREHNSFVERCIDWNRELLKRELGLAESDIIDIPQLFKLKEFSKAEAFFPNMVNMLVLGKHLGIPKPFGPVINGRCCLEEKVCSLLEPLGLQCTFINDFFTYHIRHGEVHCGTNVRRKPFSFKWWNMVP

[10] = biological target: Toll-like receptor 9 (Homo sapiens) (UniProt Q9NR96); assay: disruptors of TLR9 binding to MyD88 – cell-based, CHO, BLA complementation, fluorescence, triplicate, confirmation (AID 540250;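 active means mean inhibition across three repeats above about 21% taken from the earlier screen, limit read from the data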;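 further: blue over green emission ratio reports constitutive TLR9 MyD88 association via BLA complementation; 0% = DMSO vehicle wells and 100% = clavulanate BLA inhibitor wells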); settings: CCF4 FRET ratio, at 4.98 µM, active compounds read high
Sequence of Toll-like receptor 9 (Homo sapiens) (Q9NR96 whole entry, looked up): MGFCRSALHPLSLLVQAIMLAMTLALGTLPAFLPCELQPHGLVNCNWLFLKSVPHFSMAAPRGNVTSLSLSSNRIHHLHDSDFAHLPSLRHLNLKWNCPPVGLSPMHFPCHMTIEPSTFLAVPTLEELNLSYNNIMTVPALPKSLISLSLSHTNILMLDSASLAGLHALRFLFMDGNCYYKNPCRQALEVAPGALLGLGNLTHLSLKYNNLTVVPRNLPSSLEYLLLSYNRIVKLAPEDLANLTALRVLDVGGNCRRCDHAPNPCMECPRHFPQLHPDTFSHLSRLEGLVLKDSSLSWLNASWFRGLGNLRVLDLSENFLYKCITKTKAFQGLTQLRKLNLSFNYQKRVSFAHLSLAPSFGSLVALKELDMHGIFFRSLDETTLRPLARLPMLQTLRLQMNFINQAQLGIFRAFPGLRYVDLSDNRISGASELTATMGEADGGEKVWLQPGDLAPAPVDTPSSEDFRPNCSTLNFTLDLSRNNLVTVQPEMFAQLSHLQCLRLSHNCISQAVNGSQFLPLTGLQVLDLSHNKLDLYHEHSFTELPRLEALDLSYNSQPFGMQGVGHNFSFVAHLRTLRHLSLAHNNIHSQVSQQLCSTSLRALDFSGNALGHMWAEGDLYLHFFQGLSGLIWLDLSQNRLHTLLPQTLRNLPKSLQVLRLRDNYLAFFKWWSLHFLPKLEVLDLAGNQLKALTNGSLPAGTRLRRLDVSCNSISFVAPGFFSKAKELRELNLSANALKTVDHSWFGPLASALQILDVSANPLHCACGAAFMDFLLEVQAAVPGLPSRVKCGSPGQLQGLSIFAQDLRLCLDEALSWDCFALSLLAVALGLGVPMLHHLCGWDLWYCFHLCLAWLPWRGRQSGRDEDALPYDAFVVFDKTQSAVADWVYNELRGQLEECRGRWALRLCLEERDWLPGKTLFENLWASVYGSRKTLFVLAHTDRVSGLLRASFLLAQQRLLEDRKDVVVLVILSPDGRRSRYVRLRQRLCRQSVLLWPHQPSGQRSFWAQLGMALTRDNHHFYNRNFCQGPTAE

[11] = BLA reporter readout interference – cell-based, fluorescence, artefact control for TLR9-MyD88 binding inhibitor project (AID 540251;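 active means mean inhibition above a 50% cutoff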;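 further: counterscreen of TLR9-MyD88 hits on CMV-driven BLA in CHO-K1 cells; 0% = DMSO alone and 100% = clavulanate blocking BLA; higher means less blue over green ratio so more BLA blockade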); settings: CHO-BLA cells, CCF4 FRET ratio, at 4.98 µM, active compounds read high
[12] = CHO cell viability loss – luminescence, single concentration, cytotoxicity control for TLR9-MyD88 binding inhibitor project (AID 588336; in the data active means inhibition above about 11%); settings: TLR9-MyD88 CHO cells cytotoxicity, at 4.98 µM, active compounds read high
[13] = biological target: Photoreceptor-specific nuclear receptor (Homo sapiens) (UniProt Q9Y5X4); assay: retest of NR2E3-NCOR disrupting agonists – cell-based, luminescence, CHO-S two-hybrid, confirmation (AID 624378;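 active means average inhibition above a cutoff equal to the mean inhibition of all tested compounds plus one SD, cut at about 70% in these data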;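 further: 0% = DMSO in NR2E3 cells and 100% = DMSO in cells lacking NR2E3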); settings: CHO-S mammalian two-hybrid NR2E3-NCOR, luciferase luminescence; at 3.98 µM; active compounds read high
Sequence of Photoreceptor-specific nuclear receptor (Homo sapiens) (Q9Y5X4 whole entry, looked up): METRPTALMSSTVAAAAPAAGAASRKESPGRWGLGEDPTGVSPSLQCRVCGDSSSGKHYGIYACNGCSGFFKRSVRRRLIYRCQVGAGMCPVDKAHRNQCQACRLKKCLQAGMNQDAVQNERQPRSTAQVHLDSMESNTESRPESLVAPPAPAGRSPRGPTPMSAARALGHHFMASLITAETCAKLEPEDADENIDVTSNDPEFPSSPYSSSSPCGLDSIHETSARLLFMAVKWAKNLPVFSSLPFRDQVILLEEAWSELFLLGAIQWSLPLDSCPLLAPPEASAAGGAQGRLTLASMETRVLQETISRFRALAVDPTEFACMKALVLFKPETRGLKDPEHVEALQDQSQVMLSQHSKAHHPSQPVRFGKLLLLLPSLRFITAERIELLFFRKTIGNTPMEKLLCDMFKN

[14] = nonselective effects on VP16 transactivation – cell-based, luminescence, CHO-S, high throughput, counter-screen for NR2E3 agonist project, confirmation (AID 624379;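 active means mean inhibition above a cutoff equal to the average over all tested compounds plus one standard deviation, cut at about 70% in these data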;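 further: 0% = DMSO with VP16-transfected cells and 100% = DMSO with cells lacking VP16; higher means less reporter light so more repression of VP16 activity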); settings: CHO-S GAL4-VP16 luciferase reporter, at 3.98 µM, active compounds read high
[15] = StAR promoter reporter inhibitors, counter-screen for LRH-1 inverse agonist project, cell-based, luminescence, high throughput (AID 651611; in the data active means inhibition above about 28%); settings: StAR promoter luciferase reporter counterscreen, at 3.6 µM, active compounds read high
[16] = biological target: Nuclear receptor subfamily 5 group A member 2 (Homo sapiens) (UniProt O00482); assay: NR5A2 activity suppression in reporter cells – cell-based, luminescence, confirmation (AID 651613; in the data active means inhibition above about 42%;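 further: HEK293T cells co-transfected with LRH-1 and StAR promoter luciferase reporter; 0% = vehicle wells and 100% = parental cells lacking receptor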); settings: cell-based LRH-1 luciferase reporter, inverse agonism; at 3.6 µM; active compounds read high
Sequence of Nuclear receptor subfamily 5 group A member 2 (Homo sapiens) (O00482 whole entry, looked up): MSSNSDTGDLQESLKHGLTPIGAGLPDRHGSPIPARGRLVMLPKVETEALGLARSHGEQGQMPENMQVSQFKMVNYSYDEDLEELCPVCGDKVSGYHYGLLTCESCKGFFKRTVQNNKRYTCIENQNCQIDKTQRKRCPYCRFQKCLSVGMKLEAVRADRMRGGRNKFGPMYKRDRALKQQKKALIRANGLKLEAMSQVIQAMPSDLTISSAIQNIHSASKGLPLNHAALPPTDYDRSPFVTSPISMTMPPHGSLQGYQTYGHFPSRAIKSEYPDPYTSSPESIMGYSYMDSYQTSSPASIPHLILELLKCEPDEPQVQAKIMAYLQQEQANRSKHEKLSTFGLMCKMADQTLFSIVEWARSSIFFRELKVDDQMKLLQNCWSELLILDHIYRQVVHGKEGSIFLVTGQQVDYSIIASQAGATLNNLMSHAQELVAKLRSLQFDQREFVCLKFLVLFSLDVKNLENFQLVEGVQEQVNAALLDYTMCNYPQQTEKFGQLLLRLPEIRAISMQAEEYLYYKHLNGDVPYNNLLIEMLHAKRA

[17] = biological target: Steroidogenic factor 1 (Homo sapiens) (UniProt Q13285); assay: inverse agonism at SF1 nuclear receptor – cell-based, luminescence, high throughput, counter-screen for LRH-1 inverse agonist project (AID 651614; in the data active means inhibition above about 44%;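 further: cells cotransfected with StAR promoter reporter and SF1 expression vector; 0% = vehicle on cells with receptor and 100% = vehicle on cells lacking receptor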); settings: cell-based SF1 luciferase reporter, at 3.6 µM, active compounds read high
Sequence of Steroidogenic factor 1 (Homo sapiens) (Q13285 whole entry, looked up, the tested form may be a part): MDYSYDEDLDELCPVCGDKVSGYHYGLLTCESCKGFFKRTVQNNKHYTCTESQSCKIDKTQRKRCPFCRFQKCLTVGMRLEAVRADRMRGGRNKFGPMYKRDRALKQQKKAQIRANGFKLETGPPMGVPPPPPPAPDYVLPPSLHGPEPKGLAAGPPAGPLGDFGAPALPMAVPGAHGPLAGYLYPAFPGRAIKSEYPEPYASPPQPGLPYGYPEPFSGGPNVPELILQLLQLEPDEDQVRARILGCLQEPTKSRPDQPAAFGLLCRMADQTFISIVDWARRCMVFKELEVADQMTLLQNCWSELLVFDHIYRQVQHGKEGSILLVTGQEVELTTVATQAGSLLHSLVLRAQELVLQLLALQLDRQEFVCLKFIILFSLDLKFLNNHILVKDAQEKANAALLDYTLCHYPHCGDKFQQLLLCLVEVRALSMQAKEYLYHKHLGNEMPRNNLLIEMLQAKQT

[18] = compounds suppressing VP16-driven luciferase signal – cell-based, luminescence, high throughput, counter-screen for LRH-1 inverse agonist project (AID 651615; in the data active means inhibition above about 33%); settings: Gal4-VP16 luciferase reporter cells, at 3.6 µM, active compounds read high
[19] = test system: transactivating tegument protein VP16 (Human herpesvirus 1); assay: compounds suppressing VP16-driven luciferase signal – cell-based, luminescence, single concentration, counter-screen for SRC2 inhibitor project (AID 652007; in the data active means inhibition above about 36%); settings: cell-based VP16 transactivation luciferase reporter, at 8.9 µM, active compounds read high
[20] = biological target: Nuclear receptor coactivator 2 (Homo sapiens) (UniProt Q15596); assay: inhibition of GAL4-SRC2 driven luciferase expression – cell-based, luminescence, HEK293, triplicate, confirmation (AID 652008;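 active means mean inhibition above 46.5%, the solvent-only control mean plus 3 SD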;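 further: 0% = DMSO-treated cells and 100% = Gossypol at 36 µM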); settings: HEK293 GAL4-SRC2 luciferase reporter, at 8.9 µM, active compounds read high
[21] = VP16-driven transactivation reporter suppression – cell-based, luminescence, HEK293, counter-screen for COUP-TFII antagonist project (AID 687007; in the data active means inhibition above about 13%); settings: HEK293 Gal4-VP16 luciferase reporter, at 8.5 µM, active compounds read high
[22] = biological target: COUP transcription factor 2 (Homo sapiens) (UniProt P24468); assay: retest of COUP-TFII reporter suppressors – cell-based, luciferase reporter, HEK293, triplicate, confirmation (AID 687008;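 active means mean inhibition over three repeats above a set limit taken from the earlier primary screen, cut at about 38% in these data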;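 further: 100% = cells given the luciferase reporter alone without the COUP-TF2 vector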); settings: HEK293 NGFI-A luciferase reporter, luminescence; at 8.5 µM; active compounds read high
[23] = biological target: Serine protease HTRA1 (Homo sapiens) (UniProt Q92743); assay: confirming inhibition of human HTRA1 – biochemical, fluorescence polarization, confirmation (AID 540248;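 active means mean inhibition over three repeats above a set limit taken from the earlier primary screen, cut at about 37% in these data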;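 further: 0% = HTRA1 with DMSO and 100% = wells lacking HTRA1; inhibitors block probe binding so polarization drops and inhibition rises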); settings: recombinant HTRA1, FP-rhodamine activity-based probe, at 5.96 µM, active compounds read high
[24] = biological target: (Lyso)-N-acylphosphatidylethanolamine lipase (Mus musculus) (UniProt Q8VD66); assay: mouse ABHD4 hydrolase blockers, triplicate – biochemical, fluorescence polarization, confirmation (AID 720658;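 active means mean inhibition across replicates above the hit cutoff set in the primary screen, cut at about 30% in these data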;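 further: 0% = wild-type ABHD4 with DMSO and 100% = catalytically dead S159A mutant with DMSO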); settings: purified mABHD4, FP-Rh probe fluorescence polarization; at 8.92 µM; active compounds read high
Sequence of (Lyso)-N-acylphosphatidylethanolamine lipase (Mus musculus) (Q8VD66 whole entry, looked up): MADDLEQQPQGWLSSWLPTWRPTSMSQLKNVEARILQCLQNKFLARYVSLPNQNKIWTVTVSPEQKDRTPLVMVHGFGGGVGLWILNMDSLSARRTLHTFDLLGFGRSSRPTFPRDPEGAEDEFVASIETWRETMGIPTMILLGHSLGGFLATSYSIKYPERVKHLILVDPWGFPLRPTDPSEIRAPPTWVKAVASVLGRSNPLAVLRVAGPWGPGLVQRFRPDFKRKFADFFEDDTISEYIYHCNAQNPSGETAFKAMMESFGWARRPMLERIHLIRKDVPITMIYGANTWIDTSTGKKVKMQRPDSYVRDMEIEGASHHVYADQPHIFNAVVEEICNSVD

[25] = test system: HIV-1 integrase (multimerization); assay: stimulation of HIV-1 integrase oligomerization – biochemical, TR-FRET, counter-screen for LEDGF/p75 integration inhibitor project (AID 1053131; in the data active means activation above about 8.9%); settings: TR-FRET HIV-1 integrase multimerization, at 7.7 µM, active compounds read high
[26] = compounds disturbing TR-FRET signal readout – biochemical, HIV-1 IN multimerization, artefact control for LEDGF/p75-dependent integration inhibitor project, confirmation (AID 1053135;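 active means inhibition above the mean over all tested compounds plus 3 SD, which no compound reached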;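 further: 0% = integrase with antibodies and DMSO and 100% = antibodies without integrase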); settings: TR-FRET optical interference counterscreen, at 7.7 µM, active compounds read high
[27] = test system: HIV-1 integrase / human LEDGF/p75 complex; assay: blockers of LEDGF/p75-dependent integrase activity – biochemical, TR-FRET, confirmation (AID 1053136; in the data active means inhibition above about 14%); settings: TR-FRET LEDGF/p75-dependent HIV-1 integration, at 3.7 µM, active compounds read high
[28] = potentiators of IFN-gamma STAT1 reporter activity – cell-based, HTS, luciferase reporter, confirmation (AID 1262;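 active means activation above a set limit carried over from the earlier primary STAT1 screen, cut at about 140% in these data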;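 further: simple ratio to median IFN-gamma plus DMSO wells so 0% means no light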); settings: NIH 3T3 STAT1-luciferase reporter, IFN-gamma potentiation, luminescence; at 5.7 µM; active compounds read high; 100% = IFN-gamma EC80 alone, no compound
[29] = enhancement of NF-kB transcriptional signalling – cell-based, HEK293T, luciferase luminescence, TNF-alpha, counter-screen for STAT1 activator project (AID 1306;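 active means activation above the mean of solvent-only control wells plus 3 SD, set per campaign, cut at about 130% in these data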;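 further: TNF-alpha given at a submaximal dose yielding about 80% of full reporter signal; values are well signal over median control so 100% means no change and 0% no light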); settings: HEK293T NF-kB luciferase reporter, TNF-alpha stimulated, at 5.7 µM, active compounds read high, 100% = TNF-alpha with vehicle only
[30] = biological target: Signal transducer and activator of transcription 3 (Homo sapiens) (UniProt P40763); assay: enhancers of IL-6 STAT3 transcription – U3A cells, luciferase, luminescence, counter-screen for STAT1 activator project, confirmation (AID 1316); settings: U3A cells STAT3-luciferase reporter, IL-6, luminescence; at 5.7 µM; active compounds read high; 100 = IL-6 alone, no compound effect; cells lack STAT1;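 further: 0% = no luminescence and 100% = median IL-6 plus DMSO wells; higher means more STAT3 reporter activation so hits are non-selective activators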
[31] = blockers of IL-6 STAT3 signaling – U3A cells, luciferase, luminescence, confirmation (AID 1265;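 active means inhibition above the hit cutoff computed for the primary STAT3 screen, cut at about 44% in these data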;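 further: 0% = IL-6 plus DMSO and 100% = IL-6 plus nifuroxazide control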); settings: IL-6 STAT3 luciferase reporter, at 5.7 µM, active compounds read high, cell line lacks STAT1
[32] = inhibition of TNF-alpha-driven NF-kB transcription – cell-based, HEK293T, luciferase, TNF-alpha stimulus, counter-screen for STAT3 inhibitor project, confirmation (AID 1308;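 active means inhibition above the mean of solvent-only control wells plus 3 SD, cutoff set per campaign, cut at about 13% in these data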;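 further: 0% = TNF-alpha with DMSO and 100% = TNF-alpha with MG high control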); settings: HEK293T NF-kB luciferase reporter, TNF-alpha induced; at 5.7 µM; active compounds read high
[33] = inhibition of STAT1-driven transcription – cell-based, NIH 3T3, luciferase luminescence, IFN-gamma, counter-screen for STAT3 inhibitor project, confirmation (AID 1317;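 active means inhibition above the mean plus 3 SD of solvent-only control wells, limit set per screening run, cut at about 16% in these data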;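 further: 0% = DMSO with IFN-gamma and 100% = nifuroxazide control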); settings: NIH 3T3 STAT1-luciferase reporter, IFN-gamma induced, at 5.7 µM, active compounds read high

O=C(/C=C/c1ccc(N2CCOCC2)cc1)c1ccccc1
inactive: inhibition [1] 21.1% | inhibition [3] 14.1% | inhibition [4] 15.4%
active: inhibition [2] 45.8% | inhibition [5] 29% | inhibition [6] 31.2%

O=C(Nc1ccccc1Cl)/C(Cl)=C(\Cl)S(=O)c1ccccc1 (stereo not given)
inactive: inhibition [1] 11.5% | inhibition [2] 14.5% | inhibition [8] 39.3% | inhibition [9] 14.2% | inhibition [11] 24.5% | inhibition [14] 47.4%
active: inhibition [7] 117% | inhibition [10] 39.3% | inhibition [12] 96.4% | inhibition [5] 78.8% | inhibition [6] 37.3% | inhibition [13] 90.1% | inhibition [15] 57.7% | inhibition [16] 88.7% | inhibition [17] 80.1% | inhibition [18] 80.8% | inhibition [19] 94.7% | inhibition [20] 95.9% | inhibition [21] 78.8% | inhibition [22] 101%

Cc1cc(C(=O)N/N=C/c2ccc(O)c([N+](=O)[O-])c2)c(C)n1-c1ccc(F)cc1
inactive: inhibition [26] -71.4%
active: inhibition [23] 120% | inhibition [24] 74% | activation [25] 14.2% | inhibition [27] 17.8%

CCC(=O)NC(=Nc1nc2ccccc2s1)NC(=O)CC
active: activation (% of control) [28] 216% | activation (% of control) [29] 138% | activation (% of control) [30] 112%

Cc1cc2nc(SCCN3CCOCC3)[nH]c2cc1C
inactive: activation (% of control) [29] 119%
active: activation (% of control) [28] 157% | activation (% of control) [30] 121%

COC(=O)Cc1cc(=O)n(-c2nc3ccccc3s2)[nH]1
inactive: inhibition [1] -4.76% | inhibition [2] 4.99%

O=C1c2cccc3c([N+](=O)[O-])ccc(c23)C(=O)N1CC1CCCO1 (stereo not given)
active: inhibition [1] 82.5% | inhibition [2] 108% | inhibition [7] 112% | inhibition [8] 118% | inhibition [10] 45.8% | inhibition [11] 73.2% | inhibition [12] 56.5% | inhibition [5] 83% | inhibition [6] 70.6%

OCCCN1c2ccccc2Nc2nnc(-c3ccccc3)cc21
active: activation (% of control) [28] 177%
inactive: activation (% of control) [29] 132% | activation (% of control) [30] 102%

CC1CN/C(=C\C(=O)c2ccc(Br)cc2)C(=O)N1 (stereo not given)
inactive: activation (% of control) [29] 117% | activation (% of control) [30] 87.3%
active: activation (% of control) [28] 250%

Cc1ccc2cc3cc(C(=O)N4CCCCCC4)oc3nc2c1
inactive: inhibition [31] 7.37% | activation (% of control) [29] 120% | inhibition [32] -42% | inhibition [33] -140%
active: activation (% of control) [28] 224% | activation (% of control) [30] 137%
